Screens (PubChem)
JMJD2A Tudor inh – inhibitors of human JMJD2A Tudor domain | O75164 | AlphaScreen JMJD2A-Tudor / H3K4me3 peptide binding | Potency, µM (series often up to 114 µM), inactives show top-dose activity change, negative = inhibition, most hits filed as inhibitors | hit rate 4.4% among 390,000; note: potency is the fitted concentration of half-maximal effect; % is set by controls: 0 for no effect and ±100 for the full control effect; nearly all actives have a fitted effect of over 50% in size
CtBP-E1A inh – inhibitors of CtBP/E1A interaction | AlphaScreen GST-E1A/His-CtBP binding, 1536-well; hits give low values | AID 651724 | hit rate 0.49% among 340,000 | activity change, % (no concentration beside the values); in the data active = activity change below about -65%; inconclusive = mostly about -30% to -63%; note: % is set by controls: 0 for no effect and ±100 for the full control effect
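In 5 uL wells, 23 nL compound meets equimolar GST-E1A and His-CtBP (5X stock 125 nM each) for 2 h, 37 °C. Beads (5X, 50 ug/mL) then 1 h, 37 °C, dark.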
G9a inh – G9a (human) methyltransferase inhibition; Q96KQ7; G9a H3K9 monomethylation, AlphaScreen, 2 h; Potency, µM (series often up to 102 µM), for the others: at the highest dose activity, negative = inhibition, most hits filed as inhibitors; hit rate 8.8% among 350,000; AID 504332; note: potency is the fitted concentration of half-maximal effect; % is set by controls: 0 for no effect and ±100 for the full control effect; nearly all actives have a fitted effect of over 75% in size
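Compounds were preincubated with 20 nM G9a for 15 min, after which biotinylated H3K9 peptide (500 nM) and SAM (20 uM) started a 2 h room-temperature reaction. Monomethylated product was quantified by antibody-based AlphaScreen chemiluminescence.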
Six1-Eya2 inh – Six1/Eya2 interaction inhibition; Q15475+O00167; AlphaScreen GST-Six1/His-Eya2 binding, biochemical; hits give low values; activity change, % (concentration not given with the values); hit rate 0.56% among 360,000; in the data active = activity change below about -65%; inconclusive = mostly about -30% to -63%; note: % is set by controls: 0 for no effect and ±100 for the full control effect
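Six1/Eya2 binding was read as AlphaScreen signal after compounds were pinned into GST-Six1 plus His-tagged Eya2 (5X stock 250/500 nM) in pH 8.0 Tris/NaCl/TCEP buffer, beads added, then incubated 1 h, 37 C, dark.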
BAZ2B block – inhibitors of human BAZ2B bromodomain. Potency, µM (top dose mostly 114 µM), inactives show at the highest dose activity change, negative = inhibition, most hits filed as inhibitors. hit rate 4.4% among 360,000. AlphaScreen BAZ2B-H3K14Ac peptide displacement. Q9UIF8; note: potency is the fitted concentration of half-maximal effect; % is set by controls: 0 for no effect and ±100 for the full control effect; nearly all actives have a fitted effect of over 60% in size
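Inhibition is scored as reduced AlphaScreen emission. The BAZ2B/b-H3(5-23)K14Ac complex (50 nM each) in PBS pH 7.4, 0.01% Tween-20 meets compound (up to 110 uM) for 30 min at RT before bead addition.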
HP1b binding inh – blocks HP1-beta chromodomain binding to methylated histone tails; P83916; AlphaScreen HP1-beta / biotin-H3K9me3 peptide binding; Potency, µM (top dose mostly 114 µM), inactives show top-dose activity change, negative = inhibition, actives largely listed as inhibitors; hit rate 0.56% among 390,000; note: potency is the fitted concentration of half-maximal effect; nearly all actives have a fitted effect of over 70% in size
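Compound inhibition of the preformed complex between 50 nM HP1-beta and 50 nM biotinylated H3K9me3 peptide was read by AlphaScreen. Buffer was PBS pH 7.4 with 0.01% Tween-20. Incubations ran 30 min at room temperature, with 10 ug/mL donor/acceptor beads.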
* = called active by the depositor; ? = inconclusive; · = no result shown; ! = not confirmed by another sample; [ ] = dose if it differs, or a comment. An excerpt weighted towards active compounds, which were near 10% of everything screened. Unless noted, calls come from the whole dose curve; as a rule, active = well fitted inhibition curve with a large enough effect; inconclusive = small, poorly fitted or top-dose-only effect; inactive = no such curve, though single readings can be large or run the other way.

SMILES	JMJD2A Tudor inh	CtBP-E1A inh	G9a inh	Six1-Eya2 inh	BAZ2B block	HP1b binding inh
O=C(COC(=O)/C=C/c1ccc(Cl)cc1Cl)NCC1CCCO1 (stereo not drawn)	-12%	?	·	-3	·	17%
CC(C)c1ccc2occ(-c3nn[nH]n3)c(=O)c2c1	18µM*	-6	?	-4	56µM*	-3%
Cc1cc(C)nc(OC(C(=O)O)C(OCC(C)C)(c2ccccc2)c2ccccc2)n1 (stereo not drawn)	4%	·	·	-3	-16%	17%
CC(C)(C)N1NC2(CCCCC2)NC1=S	18µM*	0	?	20	?	3%
CCCCNCC#CCOc1cc(C)ccc1C(C)C	22µM*	·	·	22	?	-3%
O=C(NN=C1CCCC1)c1cccc(Br)c1	-7%	0	28%	0	-21%	55%
COc1ccc2cc(C(=O)/C=C/c3cc(OC)c(O)c(OC)c3)ccc2c1	?	-2	50µM*	0	?	?
Cc1ccc(NC2=C(Cl)C(=O)N(C3CCCCC3)C2=O)cc1	-2%	16	7%[59 µM]	-15	1%	9%
Cc1ccc(NC(=O)c2sc3nc(CCl)[nH]c(=O)c3c2C)c(C)c1	-29%	4	35µM*	5	-20%	29%
CC(=O)N1C(=O)/C(=C2\SC(=S)N(c3c(C)n(C)n(-c4ccccc4)c3=O)C2=O)c2ccccc21	-20%	-5	4µM*	9	-34%	?
CC(=O)Nc1ccc(NC2=C/C(=N/S(=O)(=O)c3cccs3)c3ccccc3C2=O)cc1	50µM*	-29	45µM*	0	3.5µM*	50µM*
Cc1c(NC(=O)CN2CCN(c3ccc(O)cc3)CC2)c(=O)n(-c2ccccc2)n1C	28µM*	·	6.3µM*	3	·	?
CCCN1Cc2cccc(C(=O)Nc3cc(C)cc(C)c3)c2C1=O	-22%	·	-26%[59 µM]	·	-19%	-1%
COc1ccc(OC)c(CNCc2c(C(=O)O)n(Cc3cccc(F)c3)c3cc(OC)ccc23)c1	-27%	·	-44%[59 µM]	·	-28%	26%
CCc1c(C)sc(NC(=O)Cc2ccccc2C)c1C(=O)N1CCOCC1	-9%	-3	35µM*	24	-15%	?
CC(CCc1ccc(O)cc1)NCC(O)c1ccc(O)cc1 (stereo not drawn)	·	·	15%[59 µM]	·	·	·
CCN(CC)S(=O)(=O)c1ccc2c(c1)C(=NO)c1cc(S(=O)(=O)N(CC)CC)ccc1-2	-12%	-26	15%[59 µM]	-1	7%	36%
N#Cc1ccc2c(c1)NC(=O)C1CCCN21 (stereo not drawn)	-10%	11	14µM*	4	-29%	23%
CC1=CC2=NC(=O)/C(=C\c3cccn3CCOc3ccccc3C)C(=N)N2O1	?	-18	-49%	-28	?	-24%
Clc1cccc2c3c([nH]c12)CCNC3	-7%	6	10%	5	8%	15%
CCOCCCN(C(=O)c1snc(C(N)=O)c1N)C(C(=O)NC1CCCC1)c1ccc(F)cc1 (stereo not drawn)	-7%	26	-3%	11	6%	41%
O=C(Nc1cccc(NC(=O)c2ccc(Br)o2)c1)c1ccccc1	-6%	-2	-4%	-8	-10%	7%
CCOc1ccccc1N(C)C(=O)Cn1nc(Cc2ccncc2)c2ccccc2c1=O	-11%	·	2%[59 µM]	·	-12%	31%
CCSc1ncc(Cl)c(C(=O)N2CCN(c3ccccc3OC)CC2)n1	-19%	·	-6%[59 µM]	·	-7%	3%
C[N+](C)(C)CCOP(=O)(O)OP(=O)([O-])OC[C@H]1O[C@@H](n2ccc(N)nc2=O)[C@H](O)[C@@H]1O	-5%	0	10µM*!	-1	-5%	28%
CCOC(=O)c1sc2c(c1C)c(=O)n(CCO)c(=O)n2Cc1ccccc1	4%	·	-28%[2.33 µM]	-13	-11%	60%
O=C1CCC(C(=O)OCc2c(Cl)cccc2Cl)N1 (stereo not drawn)	5%	9	25%[59 µM]	2	4%	27%
